Results filed as inconclusive are left out. Calls of active or inactive are those of the source. The calls were made as follows: active = hit-call score of the fitted dose curve at least 0.9, where 1 is the maximum; inconclusive = response in the unintended direction; inactive = score below 0.9.

Sequence of PGR (gene 5241) (P06401 whole entry, looked up): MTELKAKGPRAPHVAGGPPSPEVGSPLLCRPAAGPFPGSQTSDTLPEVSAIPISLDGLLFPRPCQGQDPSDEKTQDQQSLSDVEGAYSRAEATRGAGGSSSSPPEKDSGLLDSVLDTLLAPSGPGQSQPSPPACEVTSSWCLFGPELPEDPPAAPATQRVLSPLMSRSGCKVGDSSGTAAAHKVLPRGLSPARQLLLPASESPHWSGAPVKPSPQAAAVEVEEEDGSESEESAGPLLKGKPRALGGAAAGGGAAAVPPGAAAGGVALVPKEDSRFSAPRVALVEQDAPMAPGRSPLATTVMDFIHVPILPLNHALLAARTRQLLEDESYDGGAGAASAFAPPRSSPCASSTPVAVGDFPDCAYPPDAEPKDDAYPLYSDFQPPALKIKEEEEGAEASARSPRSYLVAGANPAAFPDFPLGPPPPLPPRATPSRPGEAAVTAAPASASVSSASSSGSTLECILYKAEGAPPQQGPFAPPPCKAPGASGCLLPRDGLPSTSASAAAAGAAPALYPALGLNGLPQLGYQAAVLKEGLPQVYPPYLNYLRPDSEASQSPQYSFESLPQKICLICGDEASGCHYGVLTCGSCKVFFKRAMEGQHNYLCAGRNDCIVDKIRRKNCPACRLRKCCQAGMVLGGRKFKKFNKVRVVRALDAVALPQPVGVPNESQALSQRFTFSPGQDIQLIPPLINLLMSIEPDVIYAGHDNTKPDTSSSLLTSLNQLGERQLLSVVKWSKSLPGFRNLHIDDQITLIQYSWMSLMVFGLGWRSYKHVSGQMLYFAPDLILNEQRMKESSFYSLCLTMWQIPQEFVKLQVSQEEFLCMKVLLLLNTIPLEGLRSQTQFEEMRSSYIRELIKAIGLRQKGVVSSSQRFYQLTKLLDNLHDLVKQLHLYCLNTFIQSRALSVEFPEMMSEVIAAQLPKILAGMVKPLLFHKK

In the first test the test system is Sodium/Iodide Symporter (NIS), SLC5A5 (gene 6528). Kind of test: CPHEA_Stoker_NIS_Inhibition_RAIU: CPHEA's Radioactive Iodide Uptake (RAIU) Assay for Sodium/Iodide Symporter (NIS) Inhibition, Stoker and Laws Labs (AID 2283841). The essentials: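 hNIS-HEK293T-EPA cells incubated 2 h at room temperature with compound (0.001–100 uM, 0.5% DMSO) and 329 pM final 125I in HBSS/10 mM HEPES, pH 7.4. Intracellular 125I counted; normalised to DMSO maximal uptake, triplicate, three biological replicates.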
As usually defined, the AC50 is the midpoint of the concentration-response curve, whichever way the signal moves. As for `CCCCCCCCCCOS(=O)(=O)O`, the AC50 was 8.08 µM (active).

With `CCCCCCCC[N+](C)(CCCCCCCC)CCCCCCCC`, the AC50 was 10.4 µM (active).

Consider `NC(CO)(CO)CO`, for which the result was inactive.

Consider `CN(C)c1ccc(C(=N)c2ccc(N(C)C)cc2)cc1`, for which the AC50 is 19.8 µM (active).

In the case of `CCOC(=O)Cc1cccc2ccccc12`, the outcome was inactive.

In the case of `CCN(CCC#N)c1ccc(N=Nc2c(Cl)cc([N+](=O)[O-])cc2Cl)cc1`, the result was inactive.

Take `c1ccc2c(c1)ccc1cc3c(ccc4ccccc43)cc12`: the result was inactive.

As for `O=C(C=Cc1ccccc1)OCc1ccccc1`, the result was inactive.

On to `CC(C)(C)c1ccc(OC(=O)c2ccccc2O)cc1`, for which the result was inactive.

Turning to `CO[Si](OC)(OC)c1ccccc1`, the outcome was inactive.

For `CC/C=C\C/C=C\C/C=C\CCCCCCCC(=O)O`, the outcome was inactive.

`O=c1cc(-c2ccccc2)oc2ccccc12`: the result was inactive.

Take `Oc1ccc(Cl)cc1Cc1cc(Cl)ccc1O`: the AC50 is 9.92 µM (active).

System in a further test: not listed separately
Kind of test: CPHEA_Stoker_NIS_Cytotoxicity: Cytotoxicity Assessment for CPHEA's Radioactive Iodide Uptake (RAIU) Assay for Sodium/Iodide Symporter (NIS) Inhibition, Stoker and Laws Labs (AID 2283897).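 As to AC50: active means loss of ATP signal versus DMSO meaning cytotoxicity.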 In a few lines:
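hNIS-HEK293T-EPA cells, human NIS expressed in HEK293T, treated 2 h with chemicals (0.001–100 uM, 0.5% final DMSO). ATP content read by CellTiter-Glo luminescence; loss of signal analysed relative to DMSO.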
As to `CCCCCCCCCCOS(=O)(=O)O`, the outcome was inactive.

For `CCCCCCCC[N+](C)(CCCCCCCC)CCCCCCCC`, the half-maximal activity concentration (AC50) was 50 µM (active).

Turning to `NC(CO)(CO)CO`, the result was inactive.

As to `CN(C)c1ccc(C(=N)c2ccc(N(C)C)cc2)cc1`, the outcome was inactive.

With `CCOC(=O)Cc1cccc2ccccc12`, the outcome was inactive.

With `CCN(CCC#N)c1ccc(N=Nc2c(Cl)cc([N+](=O)[O-])cc2Cl)cc1`, the outcome was inactive.

For `c1ccc2c(c1)ccc1cc3c(ccc4ccccc43)cc12`, the result was inactive.

As to `O=C(C=Cc1ccccc1)OCc1ccccc1`, the outcome was inactive.

Consider `CC(C)(C)c1ccc(OC(=O)c2ccccc2O)cc1`, for which the outcome was inactive.

In the case of `CO[Si](OC)(OC)c1ccccc1`, the outcome was inactive.

Turning to `CC/C=C\C/C=C\C/C=C\CCCCCCCC(=O)O`, the result was inactive.

Take `O=c1cc(-c2ccccc2)oc2ccccc12`: the outcome was inactive.

For the molecule `Oc1ccc(Cl)cc1Cc1cc(Cl)ccc1O`, the AC50 is 50 µM (active).

For the molecule `C1CN(SSN2CCOCC2)CCO1`, the outcome was inactive.

In a further test the target is PGR (gene 5241) (UniProt P06401). Kind of test: TOX21_PR_BLA_Followup_Antagonist_ratio: Tox21 HEK293 Progesterone Receptor (PR) Antagonism Beta-lactamase Follow-Up Assay, Ratio (AID 2283934). The essentials:
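PR-UAS-bla HEK293T cells, 3,000/well in 2% charcoal-stripped FBS, given compound plus 1nM R5020 agonist for 16 hr at 37C. Beta-lactamase FRET substrate 2 hours, ratio cleaved/uncleaved fluorescence; viability by CellTiter-Glo in same wells.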
For the molecule `C[C@]12CCC(=O)C=C1CC[C@@H]1[C@@H]2C(=O)C[C@@]2(C)[C@H]1CC[C@]2(O)C(=O)CO`, the result was inactive.

Take `CCC(=O)Oc1ccc(/C(CC)=C(\CC)c2ccc(OC(=O)CC)cc2)cc1`: the AC50 was 9.26 µM (active).

Take `CCOC(=O)c1ccccc1C(=C1C=C(Br)C(=O)C(Br)=C1)c1cc(Br)c(O)c(Br)c1`: the AC50 was 24.5 µM (active).

Regarding `C[C@]12C=CC(=O)C=C1CC[C@@H]1[C@@H]2[C@@H](O)C[C@@]2(C)[C@H]1CC[C@]2(O)C(=O)CO`, the result was inactive.

In the case of `Nc1ccc(-c2ccc(F)cc2)cc1`, the AC50 is 24.6 µM (active).

As to `Cc1ccc(C(C)c2ccc(C)c(C)c2)cc1C`, the outcome was inactive.

With `CC(C)(c1cc(Br)c(OCCO)c(Br)c1)c1cc(Br)c(OCCO)c(Br)c1`, the AC50 was 13.4 µM (active).

For the molecule `CC(=O)[C@H]1[C@H](C#N)C[C@H]2[C@@H]3CC=C4C[C@@H](O)CC[C@]4(C)[C@H]3CC[C@@]21C`, the AC50 was 19.2 µM (active).

As to `COc1ccc(C(Cl)=C(c2ccc(OC)cc2)c2ccc(OC)cc2)cc1`, the AC50 is 8.27 µM (active).

Turning to `C#CC1(O)CC[C@H]2[C@@H]3CCC4=CCCC[C@@H]4[C@H]3CC[C@@]21C` (some centres not stated), the outcome was inactive.

System in the next test: not listed separately
Nature of the test: TOX21_PR_BLA_Followup_Agonist_viability: Viability Assessment in the Tox21 HEK293 Progesterone Receptor (PR) Agonism Beta-lactamase Follow-Up Assay (AID 2283935).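 Also: signal loss means lower viability so actives are cytotoxic.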 The essentials: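 PR-UAS-bla HEK293T cells in 2% charcoal-stripped FBS medium, plated 6 hr before compound addition, exposed 16 hr at 37C. Viability read by CellTiter-Glo ATP luminescence after 30 min at room temperature, in the same wells as the beta-lactamase readout.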
In the case of `C[C@]12CCC(=O)C=C1CC[C@@H]1[C@@H]2C(=O)C[C@@]2(C)[C@H]1CC[C@]2(O)C(=O)CO`, the molecule was called inactive.

Take `CCC(=O)Oc1ccc(/C(CC)=C(\CC)c2ccc(OC(=O)CC)cc2)cc1`: the molecule was classed as inactive.

`CCOC(=O)c1ccccc1C(=C1C=C(Br)C(=O)C(Br)=C1)c1cc(Br)c(O)c(Br)c1`: the molecule was classed as inactive.

In the case of `C[C@]12C=CC(=O)C=C1CC[C@@H]1[C@@H]2[C@@H](O)C[C@@]2(C)[C@H]1CC[C@]2(O)C(=O)CO`, the molecule was called inactive.

For the molecule `Nc1ccc(-c2ccc(F)cc2)cc1`, the result was inactive.

`Cc1ccc(C(C)c2ccc(C)c(C)c2)cc1C`: the call was inactive.

As for `CC(C)(c1cc(Br)c(OCCO)c(Br)c1)c1cc(Br)c(OCCO)c(Br)c1`, the AC50 is 32.2 µM (active).

With `CC(=O)[C@H]1[C@H](C#N)C[C@H]2[C@@H]3CC=C4C[C@@H](O)CC[C@]4(C)[C@H]3CC[C@@]21C`, the call was inactive.

With `COc1ccc(C(Cl)=C(c2ccc(OC)cc2)c2ccc(OC)cc2)cc1`, the molecule was classed as inactive.

Take `C#CC1(O)CC[C@H]2[C@@H]3CCC4=CCCC[C@@H]4[C@H]3CC[C@@]21C` (some centres not stated): the outcome was inactive.

System in the next test: not listed separately
Nature of the test: TOX21_PR_BLA_Followup_Antagonist_viability: Viability Assessment in the Tox21 HEK293 Progesterone Receptor (PR) Antagonism Beta-lactamase Follow-Up Assay (AID 2283936).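 Also: hits lower the luminescence signal meaning cytotoxicity.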 The essentials:
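PR-UAS-bla HEK293T cells (3,000/well, 2% charcoal-stripped FBS) given compound plus R5020 agonist, 16 h at 37C. CellTiter-Glo added after bla read, 30 min at room temperature; luminescence loss indicates cytotoxicity.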
Take `C[C@]12CCC(=O)C=C1CC[C@@H]1[C@@H]2C(=O)C[C@@]2(C)[C@H]1CC[C@]2(O)C(=O)CO`: the molecule was classed as inactive.

In the case of `CCC(=O)Oc1ccc(/C(CC)=C(\CC)c2ccc(OC(=O)CC)cc2)cc1`, the call was inactive.

Turning to `CCOC(=O)c1ccccc1C(=C1C=C(Br)C(=O)C(Br)=C1)c1cc(Br)c(O)c(Br)c1`, the molecule was classed as inactive.

For the molecule `C[C@]12C=CC(=O)C=C1CC[C@@H]1[C@@H]2[C@@H](O)C[C@@]2(C)[C@H]1CC[C@]2(O)C(=O)CO`, the call was inactive.

On to `Nc1ccc(-c2ccc(F)cc2)cc1`, for which the result was inactive.

On to `Cc1ccc(C(C)c2ccc(C)c(C)c2)cc1C`, for which the molecule was called inactive.

With `CC(C)(c1cc(Br)c(OCCO)c(Br)c1)c1cc(Br)c(OCCO)c(Br)c1`, the AC50 was 54 µM (active).

Take `CC(=O)[C@H]1[C@H](C#N)C[C@H]2[C@@H]3CC=C4C[C@@H](O)CC[C@]4(C)[C@H]3CC[C@@]21C`: the molecule was called inactive.

For the molecule `COc1ccc(C(Cl)=C(c2ccc(OC)cc2)c2ccc(OC)cc2)cc1`, the molecule was classed as inactive.

In the case of `C#CC1(O)CC[C@H]2[C@@H]3CCC4=CCCC[C@@H]4[C@H]3CC[C@@]21C` (some centres not stated), the call was inactive.

For the origin of these results see PubChem BioAssay (EPA / NIEHS).
